Assay outcomes: PubChem BioAssay, several laboratories
This is a sample that favours compounds with a hit; in the whole collection about 3.1% have one here.
SSB-PriA inh = inhibitors of Klebsiella pneumoniae PriA binding to SSB C-terminal tail, primary screen, biochemical, AlphaScreen; inhibition, % at 33 µM; PriA–SSB C-terminal tail interaction (Klebsiella pneumoniae); AID 1272365, 2023; AlphaScreen SSBct-PriA binding, biotinylated peptide; 430,000 compounds, 0.6% hits; in the data active = inhibition mostly above about 37%, no sharp cut-off; inactive = mostly below about 20%;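 note: plate controls were negative control peptide for no effect and reference peptide for full effect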
BoNT F protease = BoNT/F light chain protease inhibitors, primary screen, biochemical, flow cytometry, MLPCN library. Botulinum neurotoxin type F light chain protease (Clostridium botulinum). Multiplex microsphere protease cleavage assay. inhibition, % at 10 µM. 360,000 compounds, 0.22% hits. AID 588497, 2011; in the data active = inhibition above about 35%, passing the limit was not always enough; inconclusive = no clear call, values can overlap the other calls; note: plate controls were buffer without enzyme for full effect and enzyme alone for no effect
Autofluor counter = flagged as autofluorescent in microsphere protease counterscreen; compound autofluorescence counterscreen, microsphere flow cytometry; active compounds read high; fluorescence intensity (test concentration not listed); 360,000 compounds, 3.1% hits; in the data active = fluorescence intensity above about 16000; inconclusive = no clear call, values can overlap the other calls
BoNT A protease = BoNT/A light chain protease inhibitors, primary screen, biochemical, flow cytometry, MLPCN library; multiplex microsphere protease substrate cleavage; inhibition, % at 10 µM; 360,000 compounds, 0.17% hits; AID 588499, 2011; note: plate controls were buffer without enzyme for full effect and enzyme alone for no effect
Anthrax LF prot = Bacillus anthracis LF protease inhibitors, primary screen, biochemical, multiplex microsphere, MLPCN library; 360,000 compounds, 0.12% hits; AID 588501, 2011; inhibition, % at 10 µM; Lethal factor (Bacillus anthracis), P15917; multiplex microsphere protease cleavage assay; note: plate controls were buffer without enzyme for full effect and enzyme alone for no effect
Active calls of the source: *; ? = inconclusive; · = not tested or not shown. Cut-off read from the data, not from the text of the source, unless noted: active = inhibition above about 30%; inconclusive = no clear call, values can overlap the other calls; inactive = below that.

SMILES | SSB-PriA inh | BoNT F protease | Autofluor counter | BoNT A protease | Anthrax LF prot
CCn1nc(C(=O)N=c2sc3cccc(Cl)c3n2C)cc1C | -9 | · | · | · | ·
O=C(Cn1ccc2ccccc21)NC(c1cccnc1)C1CCOCC1 (stereo not drawn) | -7 | · | · | · | ·
Cc1ccc(S(=O)(=O)N2CCCC2CNC(=O)C(=O)NCCc2ccc(Cl)cc2)cc1 (stereo not drawn) | -11 | · | · | · | ·
COc1ccc(-c2nc(C(N)=O)c3[nH]c(=O)n(-c4ccccc4F)c3n2)cc1OC | 1 | · | · | · | ·
COc1ccc(NC(=O)N2CCN(C(=O)Nc3ccc(OC)cc3)CC2)cc1 | -8 | -2 | 3399 | 0 | -5
CCN(CC)c1ccc(/C=N/n2c(C)cc(C)cc2=O)cc1 | · | 6 | 19156* | 4 | -2
Cc1ccc(CSCCNC(=O)c2ccc(Cl)c(S(=O)(=O)N3CCOCC3)c2)cc1 | -10 | -2 | 20110* | 1 | -2
Cc1ccc(OCC(=O)NC2=NCCS2)cc1 | -16 | -2 | 2953 | 0 | 0
O=C(Cn1nnc2ccccc21)Nc1ccccc1-c1csc(-c2ccccc2F)n1 | 19 | · | · | · | ·
O=C(NN=Cc1c(Cl)[nH]c2ccccc12)c1ccc2c(c1)OCCO2 | 6 | · | · | · | ·
Cc1ccccc1OCC(=O)Nc1ccc2c(c1)COC2=O | -21 | -2 | 20173* | -1 | 2
COCCNC(=O)c1noc2c1CCc1cc(OC)ccc1-2 | -10 | -1 | 9948 | -1 | -1
COc1ccc(C(=O)COC(=O)CN2CC(=O)Oc3ccccc32)cc1Br | 80* | 2 | 4184 | 0 | 3
O=C(CC12CC3CC(CC(O)(C3)C1)C2)Nc1nc(-c2ccccn2)cs1 | 97* | · | · | · | ·
O=C(CSc1cccc2cccnc12)Nc1ccc(SC(F)F)cc1 | 85* | · | · | · | ·
CC1CCCN(C(=O)c2cc(F)c(F)cc2Cl)C1 (stereo not drawn) | -9 | -5 | 22587* | 2 | -4
CN1CCN(c2ccc([N+](=O)[O-])c(N/N=C3\CN4CCC3CC4)c2)CC1 | · | -4 | 20912* | -1 | -2
FC(F)Oc1ccccc1NC(=S)NCc1ccco1 | -8 | -3 | 23284* | 0 | -1
COc1cccc(C2=NO[C@@H]3C(=O)N(Cc4ccccc4)C(=O)[C@H]23)c1OC | -8 | -8 | 8668 | 0 | -6
O=[N+]([O-])c1ccc(O)c(/C=N\Nc2ccccc2)c1 | 17 | · | · | · | ·
CN1CCn2c1nc(N1CCCCC1)nc2=O | -12 | -9 | 21803* | -6 | 0
O=C(NCCOc1ccc(-c2ccco2)nn1)c1ccc(Br)o1 | 3 | · | · | · | ·
Nc1cc(=O)[nH]c(SCC(=O)N2CCCc3ccccc32)n1 | 0 | -8 | 16983* | -2 | -2
CCOC(=O)c1c(-n2c(C)cc(C=O)c2C)sc2c1CCCC2 | 10 | 0 | 22089* | 0 | -4
CCC(C)NC(=O)c1cnn2c(C)c3c(nc12)CCCC3 (stereo not drawn) | 1 | -8 | 10862 | 1 | -2
SMILES | SSB-PriA inh | BoNT F protease | Autofluor counter | BoNT A protease | Anthrax LF prot
Cc1cc(C(=O)NN=Cc2cccs2)n[nH]1 | -5 | · | · | · | ·
Cc1ccccc1-c1nc(C#N)c(N2CCCCC2)o1 | 59* | 0 | 4089 | 3 | 17
Cn1c(-c2ccc3c(c2)OCO3)cnc1NCc1ccccc1 | 4 | 5 | 22213* | 2 | -8
O=C(Nc1ccc2c(c1)OCCO2)C1CCN(S(=O)(=O)c2ccc(F)cc2)CC1 | 2 | · | · | · | ·
COc1ccc2c(c1)CCN(C(=O)Cn1nnc3ccccc3c1=O)C2 | -4 | · | · | · | ·
CC(C)CN(Cc1cc2ccccc2[nH]c1=O)C(=O)c1cccnc1 | -3 | -9 | 22057* | ? | -2
CCOc1ccc(NC(=O)CC2C(=O)N(c3ccccc3)C(=S)N2Cc2ccccn2)cc1 (stereo not drawn) | -2 | -5 | 9610 | -1 | -2
O=S(=O)(N1CCOCC1)N1CCN(C(c2ccccc2)c2ccccc2)CC1 | 6 | · | · | · | ·
Cc1cc2c(c(=O)n1Cc1ccc3c(c1)OCO3)C(c1cccnc1)C(C#N)=C(N)O2 (stereo not drawn) | -6 | -3 | 20731* | -1 | -3
COc1cc(Nc2ccc(NS(=O)(=O)c3ccc(NC(C)=O)cc3)cc2)nc(C)n1 | 1 | · | · | · | ·
CCN1C(=O)c2ccc(C(=O)Nc3nccs3)cc2C1=O | -4 | · | · | · | ·
Cc1ccccc1NC(=O)N1CCCC(c2nc(-c3ccc(C(C)C)cc3)no2)C1 (stereo not drawn) | -18 | -3 | 23120* | 0 | -3
COc1ccc(-c2noc(-c3ccc(=O)n(Cc4noc(-c5ccco5)n4)c3)n2)cc1F | -8 | · | · | · | ·
Cc1ccc(NC(=O)NCCn2nc(-c3cccs3)ccc2=O)cc1F | -12 | · | · | · | ·
COc1c2ccc(C(=O)NC(c3cccnc3)C3CCOCC3)cc2nn1C (stereo not drawn) | -18 | · | · | · | ·
Cc1cc(C(=O)O)ccc1-c1ccc(/C=C2\NC(=O)N(Cc3ccccc3Cl)C2=O)o1 | -10 | -3 | 4188 | 0 | 4
Cc1ccn2c(=O)c(NC(=O)C(C)Oc3ccc(C)c(C)c3)c(C)nc2c1 (stereo not drawn) | 0 | · | · | · | ·
CCC1Nc2ccccc2-c2nnc(SC)nc2O1 (stereo not drawn) | 0 | -2 | 2570 | -1 | -7
O=C(NCCCN1CCOCC1)C(=O)c1c[nH]c2ccccc12 | -3 | -6 | 3874 | -3 | 10
CCOc1cc(/C=N/Nc2nn3cnnc3c3ccccc23)ccc1O | · | -3 | 4482 | -1 | 0
CCc1ccccc1NC(=O)c1ccccc1N1C(=O)C2C3C=CC(C3)C2C1=O (stereo not drawn) | -15 | -5 | 6164 | 1 | 3
CCOC(=O)C1=C(C)NC(=O)NC1c1ccco1 (stereo not drawn) | -2 | 2 | 23226* | -1 | 0
Cc1nnc(NC(=O)C2CCN(c3nnnn3-c3ccccc3)CC2)s1 | -26 | 3 | 21118* | ? | -4
Cc1nc(NC(=O)c2oc3ccccc3c2C)sc1C(=O)N(C)C | 5 | -3 | 24342* | -2 | -6
CCn1c(SCC(=O)N2CCCc3ccccc32)nnc1-c1cccs1 | -10 | -5 | 16895* | -2 | -2
SMILES | SSB-PriA inh | BoNT F protease | Autofluor counter | BoNT A protease | Anthrax LF prot
Cc1cccc(OCCCn2ccnc2)c1 | -5 | -2 | 21296* | ? | -2
CCOc1ncccc1C(=O)Nc1ccc2c(c1)CCCN2S(=O)(=O)CC | 38* | · | · | · | ·
C=CCn1c(SCc2csc(C)n2)nc2scc(-c3ccc(F)cc3)c2c1=O | -11 | · | · | · | ·
Cc1cccc(NC(=S)NNC(=S)NCc2ccccc2)c1 | 0 | -1 | 22617* | 1 | 0
O=C(NCCC(c1ccccc1)c1ccccc1)C(=O)Nc1ccncc1 | 47* | · | · | · | ·
O=C(Nc1ccc(OC(F)(F)F)cc1)c1oc2ccccc2c1NC(=O)C1CC1 | 7 | · | · | · | ·
NCCc1nnc(SCc2ccccc2Cl)o1 | -7 | 45* | 3185 | 8 | ?
